About 7,900 targets were measured; listed, in parts, are those with a hit and a random draw of the rest. About 0.6% of all pairs of compound and target were hits.
How the values were obtained:
Test in all cases: log2 fold change, soluble protein after heating vs DMSO (PISA); higher = thermal stabilisation; K562 cells, 10 uM, 30 min; active = over 0.2 and 3.5 SD of the protein, either way, in both replicates (recomputed)
[1] = compound: C1=CC=C(C=C1)[C@H](COC2=CC3=C(C=C2)NC(=O)N3)NC(=O)C4=CC=CN(C4=O)CC5=CC(=C(C=C5)F)F
Summary of the method: (§1)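 K562 cells at 2×10^6 cells/mL were treated for 30 min with 10 μM compound, and aliquots were heated for 3 min over 48°C-58°C before pooling. Extraction used PBS with 0.5% NP-40 at 4°C, and soluble protein was the supernatant after 21,000xg for 90 min, measured by TMTpro 16plex LC-MS/MS with channel sums equalised. Thermal stability values, relative to control samples and from duplicates, are log2 fold changes.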

[2] = compound: CC1=C(SC2=C1C(=N[C@H](C3=NN=C(N32)C)CC(=O)N)C4=CC=C(C=C4)Cl)C
Summary of the method: as §1

[3] = compound: CC1=C2C(=CC=C1)N=C(N(C2=O)C3=CC=CC=C3C)CN4C=NC5=C(N=CN=C54)N
Summary of the method: as §1

[4] = compound: Cc1sc2c(c1C)C(c1ccc(Cl)cc1)=N[C@@H](CC(=O)OC(C)(C)C)c1nnc(C)n1-2
Summary of the method: as §1

[5] = compound: c1ccc([C@@H]2C[C@H]2NC2CCNCC2)cc1
Summary of the method: as §1

Measured: log2 fold change

CAMSAP1 isoform 3 (UniProt Q5T5Y3)
UniProt Q5T5Y3, sequence (Q5T5Y3 whole entry, looked up): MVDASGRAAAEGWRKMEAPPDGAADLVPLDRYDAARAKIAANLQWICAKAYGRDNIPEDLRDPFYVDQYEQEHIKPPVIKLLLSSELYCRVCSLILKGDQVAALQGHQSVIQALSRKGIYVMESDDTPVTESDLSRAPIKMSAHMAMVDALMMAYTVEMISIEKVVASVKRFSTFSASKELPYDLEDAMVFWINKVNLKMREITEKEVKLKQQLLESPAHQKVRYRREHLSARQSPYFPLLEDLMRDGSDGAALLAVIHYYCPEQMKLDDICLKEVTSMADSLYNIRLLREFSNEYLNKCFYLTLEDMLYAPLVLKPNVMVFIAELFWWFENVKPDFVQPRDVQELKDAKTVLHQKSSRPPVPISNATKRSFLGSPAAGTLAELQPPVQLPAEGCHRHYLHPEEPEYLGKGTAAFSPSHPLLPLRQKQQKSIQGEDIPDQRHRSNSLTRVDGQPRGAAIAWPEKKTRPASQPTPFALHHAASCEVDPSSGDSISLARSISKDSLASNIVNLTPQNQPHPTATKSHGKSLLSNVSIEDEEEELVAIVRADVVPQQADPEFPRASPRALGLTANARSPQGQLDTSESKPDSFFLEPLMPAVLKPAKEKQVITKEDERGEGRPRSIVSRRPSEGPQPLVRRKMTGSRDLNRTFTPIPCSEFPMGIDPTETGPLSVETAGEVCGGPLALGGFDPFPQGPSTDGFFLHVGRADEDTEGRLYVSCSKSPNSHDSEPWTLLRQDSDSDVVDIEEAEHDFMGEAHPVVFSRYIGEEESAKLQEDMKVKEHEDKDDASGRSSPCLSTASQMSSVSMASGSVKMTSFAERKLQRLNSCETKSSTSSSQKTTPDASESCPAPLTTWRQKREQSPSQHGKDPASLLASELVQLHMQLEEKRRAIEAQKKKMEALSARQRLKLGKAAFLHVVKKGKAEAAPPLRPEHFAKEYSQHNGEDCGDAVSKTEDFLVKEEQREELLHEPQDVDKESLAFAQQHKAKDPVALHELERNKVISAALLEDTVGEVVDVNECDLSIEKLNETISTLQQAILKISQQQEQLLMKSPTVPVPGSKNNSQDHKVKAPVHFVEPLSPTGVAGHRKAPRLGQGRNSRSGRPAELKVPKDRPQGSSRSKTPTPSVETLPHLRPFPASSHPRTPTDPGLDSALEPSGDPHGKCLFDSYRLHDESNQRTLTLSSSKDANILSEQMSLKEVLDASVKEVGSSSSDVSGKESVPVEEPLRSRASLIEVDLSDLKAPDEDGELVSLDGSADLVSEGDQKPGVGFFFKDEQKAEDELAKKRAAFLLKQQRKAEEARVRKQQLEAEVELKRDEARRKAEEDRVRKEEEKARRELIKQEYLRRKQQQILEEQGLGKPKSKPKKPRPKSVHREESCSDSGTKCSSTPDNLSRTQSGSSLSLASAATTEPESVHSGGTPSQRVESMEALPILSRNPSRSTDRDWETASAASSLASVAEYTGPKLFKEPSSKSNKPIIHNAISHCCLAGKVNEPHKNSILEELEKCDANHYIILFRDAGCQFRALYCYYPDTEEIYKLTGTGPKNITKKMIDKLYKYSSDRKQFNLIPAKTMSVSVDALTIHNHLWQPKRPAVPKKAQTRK
inactive: [1] -0.06 | [2] 0.083 | [3] 0.221 | [4] 0.016 | [5] 0.02

CDK12 (UniProt Q9NYV4)
inactive: [1] 0.102 | [2] -0.425 | [3] -0.103 | [4] 0.112 | [5] 0.008

C9orf72 (UniProt Q96LT7)
UniProt Q96LT7, sequence (Q96LT7 whole entry, looked up): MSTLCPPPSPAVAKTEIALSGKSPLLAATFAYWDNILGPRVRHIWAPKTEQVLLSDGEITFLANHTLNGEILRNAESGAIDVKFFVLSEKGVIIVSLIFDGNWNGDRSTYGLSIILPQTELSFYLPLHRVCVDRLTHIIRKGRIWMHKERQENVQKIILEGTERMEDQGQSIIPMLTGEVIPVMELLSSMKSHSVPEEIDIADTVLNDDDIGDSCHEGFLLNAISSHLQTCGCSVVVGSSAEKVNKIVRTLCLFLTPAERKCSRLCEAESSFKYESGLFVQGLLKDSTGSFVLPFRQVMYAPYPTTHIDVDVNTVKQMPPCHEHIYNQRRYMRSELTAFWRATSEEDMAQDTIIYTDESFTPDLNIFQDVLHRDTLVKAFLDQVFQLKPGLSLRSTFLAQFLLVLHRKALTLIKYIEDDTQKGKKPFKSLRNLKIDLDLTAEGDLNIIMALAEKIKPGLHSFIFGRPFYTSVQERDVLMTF
inactive: [1] 0.02 | [2] 0.009 | [3] 0.085 | [4] -0.115 | [5] 0.002

CNOT4 isoform 9 (UniProt O95628)
UniProt O95628, sequence (O95628 whole entry, looked up): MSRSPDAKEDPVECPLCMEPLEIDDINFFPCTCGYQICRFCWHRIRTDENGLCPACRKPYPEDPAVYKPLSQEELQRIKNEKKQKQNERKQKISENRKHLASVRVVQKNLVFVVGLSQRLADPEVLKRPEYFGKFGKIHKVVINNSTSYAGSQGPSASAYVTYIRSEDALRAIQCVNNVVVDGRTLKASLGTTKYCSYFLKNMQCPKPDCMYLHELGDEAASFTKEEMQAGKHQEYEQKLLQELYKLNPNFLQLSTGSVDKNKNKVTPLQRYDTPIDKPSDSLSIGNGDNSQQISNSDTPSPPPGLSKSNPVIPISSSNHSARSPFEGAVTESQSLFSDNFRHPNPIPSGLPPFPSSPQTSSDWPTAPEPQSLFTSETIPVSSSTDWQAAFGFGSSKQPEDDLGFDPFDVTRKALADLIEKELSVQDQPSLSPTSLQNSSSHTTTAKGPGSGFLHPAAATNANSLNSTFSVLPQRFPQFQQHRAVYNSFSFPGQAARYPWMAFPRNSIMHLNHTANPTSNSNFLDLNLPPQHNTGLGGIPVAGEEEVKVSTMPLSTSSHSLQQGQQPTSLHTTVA
inactive: [1] 0.009 | [2] -0.09 | [3] 0.147 | [4] -0.067 | [5] -0.055

CBS (UniProt P35520)
UniProt P35520, sequence (P35520 whole entry, looked up): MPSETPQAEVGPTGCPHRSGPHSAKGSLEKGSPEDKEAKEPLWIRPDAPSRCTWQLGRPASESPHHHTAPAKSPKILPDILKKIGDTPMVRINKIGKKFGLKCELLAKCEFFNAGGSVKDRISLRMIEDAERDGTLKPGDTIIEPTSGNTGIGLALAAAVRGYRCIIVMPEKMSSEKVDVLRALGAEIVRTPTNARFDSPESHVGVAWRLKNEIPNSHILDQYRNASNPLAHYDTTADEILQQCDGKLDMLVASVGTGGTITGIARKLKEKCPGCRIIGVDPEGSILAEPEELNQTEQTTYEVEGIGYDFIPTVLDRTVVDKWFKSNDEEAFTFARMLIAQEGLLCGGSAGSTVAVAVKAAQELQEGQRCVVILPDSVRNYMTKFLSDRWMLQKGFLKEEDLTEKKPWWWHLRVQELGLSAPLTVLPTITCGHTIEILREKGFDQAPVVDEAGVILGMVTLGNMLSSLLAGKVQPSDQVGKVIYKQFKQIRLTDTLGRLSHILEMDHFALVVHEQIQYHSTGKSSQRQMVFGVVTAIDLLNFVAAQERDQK
inactive: [1] -0.029 | [2] 0.07 | [3] 0.016 | [4] -0.014 | [5] -0.026

CDC123 (UniProt O75794)
UniProt O75794, sequence (O75794 whole entry, looked up): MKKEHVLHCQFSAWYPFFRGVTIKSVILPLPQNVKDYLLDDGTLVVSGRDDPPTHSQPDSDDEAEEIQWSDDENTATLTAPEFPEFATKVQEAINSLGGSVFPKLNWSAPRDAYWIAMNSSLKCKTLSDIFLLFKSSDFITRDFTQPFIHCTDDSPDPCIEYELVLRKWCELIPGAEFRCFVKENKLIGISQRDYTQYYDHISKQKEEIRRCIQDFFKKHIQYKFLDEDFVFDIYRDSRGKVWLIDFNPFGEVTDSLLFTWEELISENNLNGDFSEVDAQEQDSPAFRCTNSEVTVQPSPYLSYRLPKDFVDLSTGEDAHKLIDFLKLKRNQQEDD
inactive: [1] -0.036 | [2] 0 | [3] 0.03 | [4] -0.018 | [5] -0.029

CLPTM1L (UniProt Q96KA5)
UniProt Q96KA5, sequence (Q96KA5 whole entry, looked up): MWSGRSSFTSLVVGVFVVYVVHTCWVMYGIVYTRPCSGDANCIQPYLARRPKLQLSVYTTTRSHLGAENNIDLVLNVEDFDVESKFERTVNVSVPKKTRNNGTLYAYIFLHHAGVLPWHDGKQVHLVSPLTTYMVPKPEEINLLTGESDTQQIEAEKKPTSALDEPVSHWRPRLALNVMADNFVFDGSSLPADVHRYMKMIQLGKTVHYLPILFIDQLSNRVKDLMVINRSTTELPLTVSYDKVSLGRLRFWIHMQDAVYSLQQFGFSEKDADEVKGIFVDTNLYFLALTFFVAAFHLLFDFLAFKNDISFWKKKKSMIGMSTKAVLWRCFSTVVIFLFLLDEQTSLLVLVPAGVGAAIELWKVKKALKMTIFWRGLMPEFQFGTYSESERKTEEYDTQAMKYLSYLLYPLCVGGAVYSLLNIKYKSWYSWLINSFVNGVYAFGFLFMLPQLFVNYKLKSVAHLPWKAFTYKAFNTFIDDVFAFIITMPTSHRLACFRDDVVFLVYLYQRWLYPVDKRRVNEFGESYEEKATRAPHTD
inactive: [1] -0.011 | [2] 0.013 | [3] 0.024 | [4] -0.145 | [5] 0.01

CDC42BPA isoform 6 (UniProt Q5VT25)
inactive: [1] -0.101 | [2] -0.039 | [3] 0.083 | [4] 0.031 | [5] 0.069

CNOT7 (UniProt Q9UIV1)
UniProt Q9UIV1, sequence (Q9UIV1 whole entry, looked up): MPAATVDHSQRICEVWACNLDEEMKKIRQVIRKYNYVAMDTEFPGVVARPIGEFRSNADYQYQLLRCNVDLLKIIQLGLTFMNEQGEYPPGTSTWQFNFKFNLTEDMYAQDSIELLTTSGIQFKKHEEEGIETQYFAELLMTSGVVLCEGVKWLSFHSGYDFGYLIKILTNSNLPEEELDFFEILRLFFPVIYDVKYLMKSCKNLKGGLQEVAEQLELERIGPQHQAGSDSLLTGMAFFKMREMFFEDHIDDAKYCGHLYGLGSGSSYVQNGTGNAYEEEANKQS
inactive: [1] -0.024 | [2] -0.053 | [3] 0.068 | [4] -0.032 | [5] 0.002
